{"source": "PubChem BioAssay AID651650", "about": "(Sanford-Burnham Center for Chemical Genomics, 2012)", "data": [{"target": "Neuropilin-1 (Homo sapiens) (UniProt O14786)", "sequence (O14786 whole entry, looked up)": "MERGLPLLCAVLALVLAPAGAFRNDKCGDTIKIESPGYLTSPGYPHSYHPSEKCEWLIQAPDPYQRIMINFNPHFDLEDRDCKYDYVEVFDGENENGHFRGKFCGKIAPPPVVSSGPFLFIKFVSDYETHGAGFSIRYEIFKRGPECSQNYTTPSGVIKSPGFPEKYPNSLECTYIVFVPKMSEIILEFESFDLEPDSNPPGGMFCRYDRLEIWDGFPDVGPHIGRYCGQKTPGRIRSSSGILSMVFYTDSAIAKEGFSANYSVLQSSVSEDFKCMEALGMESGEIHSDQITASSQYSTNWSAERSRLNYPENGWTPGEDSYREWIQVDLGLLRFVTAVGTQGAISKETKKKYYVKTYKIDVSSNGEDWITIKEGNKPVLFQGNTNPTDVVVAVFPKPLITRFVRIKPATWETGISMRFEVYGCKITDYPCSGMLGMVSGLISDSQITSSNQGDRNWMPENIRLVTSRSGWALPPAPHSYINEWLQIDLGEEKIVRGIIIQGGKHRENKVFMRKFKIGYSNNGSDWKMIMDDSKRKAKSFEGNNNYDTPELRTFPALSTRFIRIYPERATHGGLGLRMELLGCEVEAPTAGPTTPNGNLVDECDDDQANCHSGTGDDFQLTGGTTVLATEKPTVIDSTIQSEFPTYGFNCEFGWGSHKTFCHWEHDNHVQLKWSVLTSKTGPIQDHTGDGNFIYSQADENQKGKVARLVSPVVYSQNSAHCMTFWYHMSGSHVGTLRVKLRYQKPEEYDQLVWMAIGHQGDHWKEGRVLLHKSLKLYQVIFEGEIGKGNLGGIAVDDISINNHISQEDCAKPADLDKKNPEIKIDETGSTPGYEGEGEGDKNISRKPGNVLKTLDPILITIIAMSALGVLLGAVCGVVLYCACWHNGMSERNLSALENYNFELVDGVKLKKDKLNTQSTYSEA", "assay": "blockers of CendR peptide binding to NRP-1 – biochemical, FP and AlphaScreen panel, dose response (AID 651650)", "details": "NRP-1 b1b2 / RPARPAR peptide binding, FP or AlphaScreen; run 1, at 100 µM (top of the series)", "units": {"inhibition": "%"}, "values": [{"smiles": "CCN(C[C@H]1N[C@@](CC)(C(=O)OC)[C@H]2C(=O)N(C)C(=O)[C@@H]12)S(=O)(=O)c1ccc(OC)cc1", "inhibition": 30.5}, {"smiles": "CCOc1ccc(C2CC(c3ccc(CC)cc3)n3nc(N)nc3N2)cc1", "note": "(stereo not drawn)", "inhibition": 4.44}, {"smiles": "Cc1ccc(C(=O)O)cc1NC(=O)Nc1cccc2ccccc12", "inhibition": 30.6}, {"smiles": "CCCCC1CCC(C(=O)NC2CCS(=O)(=O)C2)CC1", "note": "(stereo not drawn)", "inhibition": 16.6}, {"smiles": "CC(C)COC(=O)C1C2C=CC3(CN(C(C)c4ccc(Br)cc4)C(=O)C13)O2", "note": "(stereo not drawn)", "inhibition": 60.2}, {"smiles": "COc1ccc(C(C(=O)NC(C)(C)C)N(C(=O)CCC(=O)Nc2cc(C)on2)c2c(C)cccc2C)cc1", "note": "(stereo not drawn)", "inhibition": 42.7}, {"smiles": "CSc1ncccc1C(=O)OCC(=O)NC1CCCCC1", "inhibition": 56.7}, {"smiles": "C/C(=N\\NC(=O)c1cc(O)ccc1O)c1cccc(NC(=O)c2cccc(Cl)c2)c1", "inhibition": 27.7}, {"smiles": "O=C(CCc1ccc(Oc2cc([N+](=O)[O-])cc([N+](=O)[O-])c2)cc1)N1CCCCCC1", "inhibition": 75.6}, {"smiles": "CCc1onc(C)c1C(=O)Nc1cc(C)ccc1OC", "inhibition": 95.6}, {"smiles": "COc1ccc(Cl)cc1S(=O)(=O)N1CCN(CC(=O)C(C)(C)C)CC1", "inhibition": -4.16}, {"smiles": "Cc1cc(C)n2c(SCC(=O)Nc3cccc(S(N)(=O)=O)c3)nnc2n1", "inhibition": -5.38}, {"smiles": "O=C(NCCCN1CCCCCC1)c1ccc(CS(=O)(=O)Cc2ccccc2F)o1", "inhibition": 40.3}, {"smiles": "Cc1cccc(CN2CCN(C3CN(Cc4cn(Cc5cccc(Cl)c5)nn4)S(=O)(=O)C3)CC2)c1", "note": "(stereo not drawn)", "inhibition": 33.2}, {"smiles": "Cc1ccc(C(=O)N/C(=C\\c2sccc2C)C(=O)NCc2ccco2)cc1", "inhibition": 53.9}, {"smiles": "c1ccc2c3n(nc2c1)CCCO3", "inhibition": 27.6}, {"smiles": "O=c1c2cn[nH]c2nc(SCc2ccccc2F)n1-c1ccc(Br)cc1", "inhibition": 53.3}, {"smiles": "CCCCCc1c(-c2cccc(Cl)c2)ncn1CCc1ccccc1OC", "inhibition": 51.8}, {"smiles": "Cc1ccccc1Oc1ccc2c(c1)[C@@H]1C[C@H](N(C)C(=O)Nc3cc(Cl)cc(Cl)c3)[C@H]([C@H](C)O)C(=O)N1CC2", "inhibition": 97.5}, {"smiles": "CC(OC(=O)c1ccco1)C(=O)Nc1nc(-c2ccccc2)cs1", "note": "(stereo not drawn)", "inhibition": -9.71}, {"smiles": "C=CCNC(=O)c1onc(CSc2ccc(F)c(F)c2)c1C(=O)NCC=C", "inhibition": 38.7}, {"smiles": "Cc1ccc(NC(=O)c2ccc3c(c2)OCCO3)cc1S(=O)(=O)Nc1cccc(Cl)c1", "inhibition": 4.91}, {"smiles": "O=C(CSc1nc2ccc(Cl)cc2[nH]1)NCCc1ccccc1", "inhibition": 18.8}, {"smiles": "CCOc1ccc(S(=O)(=O)NNC(=O)c2cc3ccccc3o2)cc1", "inhibition": 1.91}, {"smiles": "Cc1ccc(NC(=O)COc2ncnc3c(Cl)cc(Cl)cc23)cc1[N+](=O)[O-]", "inhibition": -2.85}, {"smiles": "CN(c1ccccc1)S(=O)(=O)c1cccc(NC(=O)CSc2nncn2C)c1", "inhibition": 21.8}, {"smiles": "C=CCOc1c(CNc2ncn[nH]2)cccc1OCC", "inhibition": 33.2}, {"smiles": "O=C(CSC1CN(C(c2ccccc2)c2ccccc2)C1)N/N=C/c1ccccc1", "inhibition": 53.3}, {"smiles": "NC(=O)C1CCN(c2nc(-c3ccc4occc(=O)c4c3)cs2)CC1", "inhibition": 53.3}, {"smiles": "COC(=O)[C@@]1(Cc2ccc(OC)cc2)[C@H]2c3cc(C(=O)N4CCCC4)n(CCN4CCOCC4)c3C[C@H]2CN1C(=O)c1ccccc1", "inhibition": 38.7}, {"smiles": "CCCCOC(=O)c1ccc(NS(=O)(=O)c2cc(-c3nnnn3CC)ccc2OC)cc1", "inhibition": 44.5}, {"smiles": "Cc1cc(C)cc(N(CCC(=O)O)S(=O)(=O)c2ccc3ccccc3c2)c1", "inhibition": 38.7}, {"smiles": "CC(O)(c1cccnc1)c1nc(/C=C/c2ccccc2)cs1", "note": "(stereo not drawn)", "inhibition": 42.6}, {"smiles": "COc1ccc(/C=N/NC(=O)c2nn(-c3ccc(Cl)cc3)c(=O)c3c(N)scc23)cc1", "inhibition": 17.8}, {"smiles": "Cc1cccc(N(CC(=O)NC2CCCC2)C(=O)CS(=O)CC(=O)Nc2ccc3c(c2)OCO3)c1C", "note": "(stereo not drawn)", "inhibition": 49}, {"smiles": "O=C(/C=C/c1ccccc1)c1ccccn1", "inhibition": -2}, {"smiles": "CC(=O)c1ccc(OCC(=O)Nc2nnc(C3CC3)s2)cc1", "inhibition": -27.1}, {"smiles": "O=C(COC(=O)c1ccccn1)c1ccc([N+](=O)[O-])cc1", "inhibition": 66.4}]}]}
